Here are results for 62 molecules from PubChem BioAssay AID1259313 (Sanford-Burnham Center for Chemical Genomics, 2017).

Structures are written as SMILES. About 8,500 (2.5%) of roughly 340,000 compounds were called active. What follows is part of a selection rich in actives, with near analogues and random picks from the rest. Values without a mark were called inactive.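 The calls were made as follows: active = melting temperature shift of at least 10% of the positive control shift, at one fixed dose; inactive = the rest.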

In the assay the test system is Glutamate receptor ionotropic, NMDA 3A (GRIN3A) ligand-binding domain. The assay can be described thus: NR3A LBD thermal stabilization by compounds – biophysical, differential scanning fluorimetry, uHTS, primary screen (AID 1259313). Particulars: at 25 µM, active compounds read high, 0% = protein alone, 100% = glycine-bound protein. In general terms: In DSF a fluorescence change marks the thermal transition of the protein.
For the molecule `O=C(NN=Cc1ccccc1)c1ccccc1`, the Tm shift relative to glycine control was 3.44%.
Under `O=c1[nH]c2cccnc2n(CCNc2ncc(C(F)(F)F)cc2Cl)c1=O` stands -2.11%; under `CCOc1ccc2nc(/N=C/c3nc(-c4ccccc4)oc3O)sc2c1`, 38% (active); under `N#C/C(=C\c1ccccc1)c1n[nH]c(Cn2cncn2)n1`, -0.2%.
For `Cc1nc(SCc2ccc(F)cc2)c([N+](=O)[O-])[nH]1`, the Tm shift relative to glycine control was 13.7% (active).
In the case of `Nc1nc(C23CC4CC(CC(C4)C2)C3)cs1` it was -1.42%; in that of `CNC(=S)N/N=C/c1ccc(N2CCOCC2)s1`, -0.99%; in that of `CCOC(=O)C1CCN(C(=O)Nc2ccc(Cl)cc2)CC1`, 3.57%.
For the molecule `Cc1ccccc1NCC(=O)N/N=C\c1ccc([N+](=O)[O-])s1`, the Tm shift relative to glycine control is 11.5% (active).
Under `CCCN(CCC)S(=O)(=O)c1cc2c(cc1Br)CCN2C(=O)CC` stands -0.99%; under `COc1cc2ccccc2cc1C(=O)Nc1ccccc1C`, 3.64%; under `O=C(Cc1ccccc1)Nc1ccc(C(=O)Nc2ccccc2C(=O)O)cc1`, 0.78%.
As for `NS(=O)(=O)c1ccc(NC(=O)COC(=O)c2ccco2)cc1`, the Tm shift relative to glycine control is -3.86%.
Turning to `CC12C(=O)N(n3cnnc3)C(=O)C1C1C=CC2C1` (configuration not stated), the Tm shift relative to glycine control was 0.47%.
On to `COc1ccc2ccccc2c1CNc1nnnn1C`, for which the Tm shift relative to glycine control was 0.15%.
Under `COc1ccc(-c2cn[nH]c2-c2ccc(OC)cc2)cc1` stands 0%; under `Cc1c(S(=O)(=O)NCc2ccccc2)c(=O)n(C)c(=O)n1C`, -0.41%; under `O=C(CCCCCn1c(=S)[nH]c2cc3c(cc2c1=O)OCO3)N1CCN(c2ccc(F)cc2)CC1`, 11.6% (active).
In the case of `C/C(CC(=O)NC(C)c1ccccc1)=N\NC(N)=S` (configuration not stated), the Tm shift relative to glycine control was -2.12%.
With `COc1ccc(F)cc1S(=O)(=O)NCC(c1ccc2c(c1)OCO2)N1CCN(C)CC1` (configuration not stated), the Tm shift relative to glycine control is -1.98%.
Turning to `CCc1ccccc1N(CC(=O)NCC1CCCO1)C(=O)CCC(=O)Nc1nccs1` (configuration not stated), the Tm shift relative to glycine control is -2.76%.
As to `CCCCOC(=O)Nc1sc2nc(C)cc(C)c2c1-n1cccc1`, the Tm shift relative to glycine control was 11% (active).
On to `CC(OC(=O)CNC(=O)c1cccc(F)c1)C(=O)NC1CCCCC1C` (configuration not stated), for which the Tm shift relative to glycine control was -0.43%.
Under `Cc1cccc(N=Nc2c(O)[nH]c3ccc(F)cc23)c1` stands 10.2% (active); under `COc1ccc(NC(=O)Cn2nnc(C(=O)NCCc3ccc(OC)c(OC)c3)c2N)cc1`, -0.6%.
On to `CC/C(=N/Nc1ccccc1)c1cnnc(SC)n1`, for which the Tm shift relative to glycine control is 1.52%.
For `Cc1cc(C)c(NC(=O)CN2CCOCCOCCOCCOCC2)c(C)c1`, the Tm shift relative to glycine control is 0.86%.
`COc1ccc2[nH]c3c(c2c1)CCN1C(=O)C(CC(=O)NCc2cccc(C(F)(F)F)c2)C[C@H](C(=O)N2CCOCC2)[C@@]31C` (some centres not stated): the Tm shift relative to glycine control is -2.74%.
Turning to `COc1ccccc1N1CC(C(=O)Nc2nnc(SCC(=O)NCC3CCCO3)s2)CC1=O` (configuration not stated), the Tm shift relative to glycine control is 0.09%.
For `O=C(NNc1ccccc1Cl)C(O)(c1cccc(C(F)(F)F)c1)c1cccc(C(F)(F)F)c1`, the Tm shift relative to glycine control is 27.5% (active).
With `CC(C)Oc1ccc(S(=O)(=O)N2CCOCC2)cc1NC(=O)C1CCCC1`, the Tm shift relative to glycine control is 2.72%.
For `O=C(O)c1cscn1`, the Tm shift relative to glycine control is -2.23%.
In the case of `Cn1c(=O)c2c(nc(NCCc3ccccc3)n2Cc2ccccc2)n(C)c1=O` it was -12.7%.
On to `Cc1cc(N2C(=O)c3ccc(C(=O)NCc4ccccc4)cc3C2=O)no1`, for which the Tm shift relative to glycine control was -0.54%.
As for `O=C(Nc1sc2c(c1C(=O)O)CCC2)c1ccccc1F`, the Tm shift relative to glycine control was 1.58%.
Regarding `CC(C)C[C@H](NC(=O)N1CCn2c1nc1ccccc12)C(=O)NC1CC1`, the Tm shift relative to glycine control was -0.74%.
Turning to `Cc1ccc(NC(=O)Cn2nnc(C(=O)NCc3ccco3)c2N)c(C)c1`, the Tm shift relative to glycine control was 1.53%.
In the case of `O=C1CN(C(=O)c2cc(F)cc(F)c2)c2ccccc2N1`, the Tm shift relative to glycine control was -2.16%.
Regarding `Oc1ccc(N=Cc2sc3ccccc3c2Cl)cc1`, the Tm shift relative to glycine control was 15.5% (active).
For `OC(C#CCN1CCOCC1)(c1ccccc1)C1CCCCC1` (configuration not stated), the Tm shift relative to glycine control was 0.88%.
With `CC(=O)N1C(=O)/C(=C2\SC(=S)N(NC(=O)c3ccc(O)cc3)C2=O)c2ccccc21`, the Tm shift relative to glycine control was 21.7% (active).
As for `Cc1cccc(NC(=O)CCn2c(=O)oc3ccccc32)c1`, the Tm shift relative to glycine control was -0.8%.
In the case of `CCN(CC)C(=O)CSC(Nc1cccc(F)c1)=C(C#N)C#N` it was 11.7% (active).
For the molecule `CN(CC(=O)Nc1ccccc1[N+](=O)[O-])Cc1ccc(Br)cc1`, the Tm shift relative to glycine control was -2.8%.
For `Cc1ccc2c(c1)C(O)(CC(=O)c1cccnc1)C(=O)N2` (configuration not stated), the Tm shift relative to glycine control was -0.39%.
For the molecule `Cc1c(CC(=O)NCCCCCC(=O)O)c(=O)oc2cc3occ(-c4ccccc4)c3cc12`, the Tm shift relative to glycine control was -0.98%.
For `Cc1ccc2cc(C#N)c(NCCNC(=S)NCCCN3CCOCC3)nc2c1`, the Tm shift relative to glycine control was 1.55%.
On to `CCOc1ccc(NC(=O)c2ccc(NC(=O)CN3C(=O)C(=O)N(CC(C)C)C3=O)cc2)cc1`, for which the Tm shift relative to glycine control was 28.5% (active).
In the case of `COc1ccc(C(=O)CC(=O)C(=O)Nc2cc([N+](=O)[O-])ccc2OC)cc1` it was 2.73%; in that of `CCOC(=O)c1ccc(-c2ccc(C(=O)Nc3cccnc3)o2)cc1`, -18.8%.
In the case of `Cc1ccc(C)c(NC(=O)c2ccc(OC(=O)c3ccco3)cc2)c1` it was -0.45%; in that of `CC(=O)Nc1cccc(-c2csc(Nc3cccc(C)n3)n2)c1`, 11.8% (active).
For the molecule `Cn1cccc1C(=O)OCC(=O)c1ccc(Br)s1`, the Tm shift relative to glycine control was 14% (active).
Take `O=C(CC1C(=O)NCCN1C(=O)c1ccc([N+](=O)[O-])cc1)Nc1cccc(Cl)c1` (configuration not stated): the Tm shift relative to glycine control is 0.67%.
Consider `Cc1noc(C)c1S(=O)(=O)N(CC(=O)Nc1ccc2c(c1)OCCO2)c1ccc(C(C)C)cc1`, for which the Tm shift relative to glycine control is 1.36%.
For the molecule `Clc1cccc(N=C2NN=C(c3ccc4c(c3)OCCO4)CS2)c1`, the Tm shift relative to glycine control was 12.7% (active).
In the case of `CN(C)c1ccc(C2Nc3ccccc3C(=O)N2NS(=O)(=O)c2ccccc2)cc1` (configuration not stated), the Tm shift relative to glycine control was 0.59%.
For the molecule `CCN(CC(=O)Nc1c(F)cccc1F)C(=O)CN1c2cccc3cccc(c23)S1(=O)=O`, the Tm shift relative to glycine control is -0.42%.
Turning to `COc1cc(NC(=O)c2[nH]cnc2C(N)=O)cc(C(=O)Nc2cccc(C(F)(F)F)c2)c1`, the Tm shift relative to glycine control was 14.8% (active).
For `CCOC(=O)c1ccc(NC(=O)c2c(N)n(C)c(=O)[nH]c2=O)cc1`, the Tm shift relative to glycine control was 0.72%.
`COc1ccc2oc(=O)cc(-c3cc4ccccc4o3)c2c1`: the Tm shift relative to glycine control was -4.08%.
For `Cc1csc(NC(=O)C2CCN(S(=O)(=O)c3ccccc3)CC2)n1`, the Tm shift relative to glycine control was 2.42%.
